Compound activity deposited in PubChem BioAssay by National Center for Advancing Translational Sciences (NCATS).
GLP1R inv ag = inverse agonists of human GLP-1 receptor | P43220 | HEK293 GLP-1R CRE-luciferase, luminescence, 24 h; GLP-1R form is constitutively active | Potency, µM (series often up to 38.3 µM), without a hit: at the highest dose activity change, negative = inhibition, hits mostly inhibitors | 410,000 tested, 1.6% active; also: potency is read from the fitted curve at half-maximal effect; % is scaled to controls: 0 for no effect and ±100 for the full control effect; nearly all actives have a fitted effect of over 55% in size
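Cells are plated, allowed 12 hours at 37 deg C, then treated with compounds for 24 hr before luciferase detection reagent is added and luminescence is read after 12 min at room temperature. The HEK293 line carries constitutively active GLP-1R with a cAMP-responsive reporter.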
DRD3 antagonist = blocks the human D3 dopamine receptor | P35462 | 360,000 tested, 2.5% active | D3R cells, DiscoveRx beta-arrestin luminescence, antagonist mode; active compounds read low | max response, negative = inhibition, %; in the data active = max response below about -50%; inconclusive = no clear call, values can overlap the other calls; also: % is scaled to controls: 0 for no effect and ±100 for the full control effect
Target sequence (P35462 whole entry, looked up): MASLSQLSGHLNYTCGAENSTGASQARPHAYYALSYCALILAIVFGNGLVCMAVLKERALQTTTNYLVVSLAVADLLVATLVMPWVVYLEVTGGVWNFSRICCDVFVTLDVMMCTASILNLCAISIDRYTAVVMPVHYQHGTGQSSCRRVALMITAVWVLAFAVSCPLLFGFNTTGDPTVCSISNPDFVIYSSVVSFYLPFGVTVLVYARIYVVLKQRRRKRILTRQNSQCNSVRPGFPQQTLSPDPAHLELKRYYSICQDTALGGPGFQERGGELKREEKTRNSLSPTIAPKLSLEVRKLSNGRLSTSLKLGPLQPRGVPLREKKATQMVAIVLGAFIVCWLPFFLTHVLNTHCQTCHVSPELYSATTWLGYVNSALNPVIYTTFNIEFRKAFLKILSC
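Cells expressing the human receptor were seeded at 1500 cells/well, incubated overnight at 37 degrees C in 5% CO2, then exposed to library compounds with dopamine controls for 90 minutes at 37 degrees C before luminescent detection.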
GLP-1R agonist = activates the human GLP-1 receptor. P43220. HEK293 GLP-1R CRE-luciferase, luminescence, 4-6 h; cells express a hypersensitive GLP-1R form. Potency, µM (highest dose often 45.6 µM), without a hit: at the highest dose activation, actives largely listed as activators. 380,000 tested, 0.007% active; also: potency is read from the fitted curve at half-maximal effect; % of control where 0% means no effect
DRD3 agonist = agonists of human D3 dopamine receptor | AID 652048 | max activation, % | 410,000 tested, 0.58% active | D3R DiscoveRx beta-arrestin cells, luminescence, 90 min | P35462; in the data active = max activation above about 30%; also: 0% is about no effect
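Agonist-mode cell screen: cells plated at 1500/well and incubated overnight at 37 °C, then exposed to library compounds for 90 min at 37 °C. Detection reagent was added for 30–60 min at room temperature, and luminescence was read.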
Active calls of the source: *; ? = inconclusive; nt = not tested or not shown. An excerpt weighted towards active compounds, which were near 4.3% of everything screened. Unless noted, calls follow the shape of the dose curve; as a rule, active = well fitted curve in the direction sought with a large enough effect; inconclusive = small, poorly fitted or top-dose-only effect, or another doubt; inactive = no such curve, though single readings can be large; an effect the other way counts as inactive or inconclusive.

SMILES	GLP1R inv ag	DRD3 antagonist	GLP-1R agonist	DRD3 agonist
C(=C\c1ccccc1)/CN1CCN(C(c2nnnn2Cc2ccccc2)C2CC2)CC1 (stereo not given)	?	-62*	-2%	-4
O=[N+]([O-])c1cc2c(cc1CN1CCN(c3ccccc3F)CC1)OCO2	?	-52*	7%	-26
COc1ccc(Oc2ncc(CN3CCN(c4ccccc4)CC3)s2)cc1	?	0	4%	35*
CCCNC(=O)Cn1nc(-c2ccc(C)cc2)c2cnc3ccc(CC)cc3c21	2%	nt	nt	-16
c1ccc2nc(-c3nc4ccccc4[nH]3)ccc2c1	10µM*	4	-22%	-1
O=C(COc1ccc2oc3c(c2c1)CCCC3)Nc1ccc(Cl)cc1	4%	nt	15%	4
CCC(C(=O)Nc1cc(Cl)ccc1OC)n1nc(-c2ccccc2)ccc1=O (stereo not given)	?	nt	nt	4
COc1ccc(C2C(C#N)=C(N)N(Nc3ccccc3)C3=C2C(=O)CC(C)(C)C3)cc1C (stereo not given)	?	?	-12%	-1
CCOc1ccc(S(=O)(=O)NCCc2sc3nc(-c4ccc(F)cc4)nn3c2C)cc1	-7%	nt	nt	3
CCCCCC[C@@H](CCC)C(=O)O	nt	nt	-1%	2
COc1cc(NC(=O)c2cc([N+](=O)[O-])ccc2NC(=O)CNCc2ccccn2)cc(OC)c1	7%	19	4%	34*
COc1ccccc1Nc1nc(N)nc(CSc2nc(C)cc(C)n2)n1	39%	12	?	3
Cc1nn(-c2ccccc2)c2nc(C3CC3)cc(C(=O)Nc3cccc(F)c3)c12	5.6µM*	nt	nt	5
NC(=O)NC(CC(=O)NCCCc1ccccc1)c1ccc(Cl)cc1 (stereo not given)	-17%	-55*	-3%	-24
O=C(N/N=C/c1cc(Cl)cc([N+](=O)[O-])c1O)c1cc(-c2ccccn2)nc2ccccc12	-16%	-61*	-4%	-20
CCOC(=O)c1cc(-c2ccc(C)cc2)n(CC(=O)NC2CCCCCC2)c1C	-6%	nt	1%	3
Cc1ccc(OCCCCn2c(-c3ccc(Cl)cc3)nc3ccccc3c2=O)cc1	-21%	nt	nt	-3
CCOc1ccc(-c2nnc(SCC(=O)Nc3cc(C)ccc3OC)o2)cc1	12%	nt	nt	-10
COc1ccc(OCCN2CCN(C(=O)c3ccc(OC)c(OC)c3)CC2)cc1	-6%	9	20%	112*
COc1ccc(-n2c(=S)[nH]c3cc(C(=O)NCc4ccco4)ccc3c2=O)c(OC)c1	-4%	-61*	-14%	-3
O=C(O)c1cc2cc(Cl)ccc2oc1=O	6%	-28	-6%	34*
COc1cc(Br)ccc1C1C(C(=O)Nc2ccc(C)cc2C)=C(C)Nc2nnnn21 (stereo not given)	?	nt	nt	-7
Cc1ccc2c(c1)c(=O)c(C(=O)c1ccncc1)cn2CC(=O)Nc1c(C)cccc1C	11%	nt	nt	-7
Cn1cc(CN2CCCC(CO)(Cc3ccccc3)C2)cn1 (stereo not given)	4%	3	5%	-4
C=CC[C@H](CC(=O)NCCO)C(=O)N[C@H](COC(=O)[C@@H](CC=C)Cc1ccc(F)cc1)Cc1ccccc1	10µM*	?	4%	4
CCOc1ccc(NC(=O)NC23CC4CC(CC(C4)C2)C3)cc1	2.5µM*	-24	9%	-6
COc1cccc(NC(=O)CN(C)C(=O)c2cc(-c3ccccc3)nc3ccccc23)c1	?	23	-10%	13
C[C@H](CO)N1C[C@H](C)[C@@H](CN(C)C(=O)c2cnccn2)Oc2cc(C#CCC3CCCC3)ccc2S1(=O)=O	-2%	-61*	-5%	-7
O=C(NC1CC(=O)N(c2ccc(F)cc2)C1)C(c1ccccc1)c1ccccc1 (stereo not given)	-11%	nt	nt	5
COc1cc(-c2ccc3sc(-c4ccsc4)c(C#CCO)c3c2)cc(OC)c1OC	?	51	-3%	50*
